From PubChem BioAssay
For some of these results: Entries with a potency or affinity are not part of this list. Active and inactive are the calls of the source. Unless noted, the rule behind the calls is not given here.

Assays:
[1] = antimalarial activity against Dd2 strain (AID 2302;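 active = growth inhibition above 50% at the single 2 µM test dose, taken to imply half-maximal potency below 2 µM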;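 note: 0% = DMSO untreated growth and 100% = chloroquine plus artemisinin killed control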); conditions: P. falciparum Dd2 in RBCs, LDH growth readout, 72 h; at 2 µM; hits give high values
[2] = human hepatoma cell viability loss – ATP luminescence, cytotoxicity control for P. falciparum antimalarial project, primary screen (AID 2303;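 active = inhibition above 50%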;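 note: 0% = DMSO wells and 100% = digitonin-killed cells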); conditions: HepG2 viability, 24-48 h, at 10 µM, hits give high values
[3] = biological target: L-lactate dehydrogenase (Plasmodium falciparum (isolate CDC / Honduras)) (UniProt Q27743); assay: PfLDH activity inhibition – cell lysate, 3D7 strain, counter-screen for P. falciparum growth inhibition project (AID 2304);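 note: 0% = vehicle and 100% = reference inhibitor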; conditions: P. falciparum 3D7 crude extract, LDH APAD/NBT absorbance; at 2 µM; hits give high values
Chain of L-lactate dehydrogenase (Plasmodium falciparum (isolate CDC / Honduras)) (Q27743 whole entry, looked up): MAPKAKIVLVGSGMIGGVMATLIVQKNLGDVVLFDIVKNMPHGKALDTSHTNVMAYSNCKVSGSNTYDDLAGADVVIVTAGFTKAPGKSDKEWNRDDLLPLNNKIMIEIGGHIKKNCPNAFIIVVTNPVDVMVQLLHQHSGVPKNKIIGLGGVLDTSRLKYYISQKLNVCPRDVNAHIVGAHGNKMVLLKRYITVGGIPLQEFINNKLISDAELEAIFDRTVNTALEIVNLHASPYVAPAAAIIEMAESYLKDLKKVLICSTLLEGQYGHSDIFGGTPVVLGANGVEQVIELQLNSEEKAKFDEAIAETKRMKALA

[4] = inhibition of 3D7 malaria parasite growth – strain 3D7 (AID 2306);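 note: 0% = DMSO wells and 100% = chloroquine plus artemisinin control wells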; conditions: P. falciparum 3D7 erythrocytic growth, LDH absorbance, 72 h; at 2 µM; hits give high values
[5] = biological target: Calcium-dependent protein kinase 1 (Plasmodium falciparum (isolate 3D7)) (UniProt P62344); assay: PfCDPK1 kinase inhibitors, biochemical, TCAMS library (AID 1159585; cut-off not given, nearly all actives have IC50 up to about 0.98 µM;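 note: inhibitors leave more ATP so luminescence rises with inhibition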); conditions: recombinant PfCDPK1, Kinase-Glo ATP depletion luminescence
Chain of Calcium-dependent protein kinase 1 (Plasmodium falciparum (isolate 3D7)) (P62344 whole entry, looked up): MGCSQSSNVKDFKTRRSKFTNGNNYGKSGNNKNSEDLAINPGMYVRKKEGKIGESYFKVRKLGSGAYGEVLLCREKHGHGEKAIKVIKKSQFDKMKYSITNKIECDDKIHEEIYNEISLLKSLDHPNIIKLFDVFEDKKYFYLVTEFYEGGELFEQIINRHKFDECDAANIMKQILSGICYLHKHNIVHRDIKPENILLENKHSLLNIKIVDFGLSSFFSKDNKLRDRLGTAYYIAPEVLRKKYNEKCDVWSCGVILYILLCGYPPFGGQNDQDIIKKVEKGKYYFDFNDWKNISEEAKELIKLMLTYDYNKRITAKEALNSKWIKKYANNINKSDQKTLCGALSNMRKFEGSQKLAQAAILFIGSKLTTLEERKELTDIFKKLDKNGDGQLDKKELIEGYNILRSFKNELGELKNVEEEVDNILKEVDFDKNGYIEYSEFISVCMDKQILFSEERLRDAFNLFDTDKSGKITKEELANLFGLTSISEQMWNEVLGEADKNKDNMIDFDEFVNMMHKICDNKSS

[6] = biological target: Plasmodium falciparum protein kinase 6 (PK6, PF3D7_1337100) (UniProt Q8IDW1); assay: PfPK6 kinase inhibitors, biochemical, TCAMS library (AID 1159586); conditions: recombinant PfPK6, Kinase-Glo ATP depletion luminescence
Chain of Plasmodium falciparum protein kinase 6 (PK6, PF3D7_1337100) (Q8IDW1 1-305): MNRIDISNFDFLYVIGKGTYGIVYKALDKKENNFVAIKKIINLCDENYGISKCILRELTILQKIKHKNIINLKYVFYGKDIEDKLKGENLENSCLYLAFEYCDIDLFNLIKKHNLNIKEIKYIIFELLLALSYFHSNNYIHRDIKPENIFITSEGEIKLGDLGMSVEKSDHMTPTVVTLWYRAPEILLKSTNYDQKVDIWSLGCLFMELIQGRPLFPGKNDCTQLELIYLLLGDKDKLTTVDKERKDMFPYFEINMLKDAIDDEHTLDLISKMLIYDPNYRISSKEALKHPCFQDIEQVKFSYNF

[7] = biological target: Protein kinase 7 (PK7), Plasmodium falciparum 3D7 (PF3D7_0213400) (UniProt Q7YTF7); assay: inhibition of Plasmodium PK7 catalytic activity – biochemical, TCAMS antimalarial set, Kinase-Glo luminescence (AID 1159587); conditions: recombinant PfPK7, Kinase-Glo ATP depletion luminescence
Chain of Protein kinase 7 (PK7), Plasmodium falciparum 3D7 (PF3D7_0213400) (Q7YTF7 1-343): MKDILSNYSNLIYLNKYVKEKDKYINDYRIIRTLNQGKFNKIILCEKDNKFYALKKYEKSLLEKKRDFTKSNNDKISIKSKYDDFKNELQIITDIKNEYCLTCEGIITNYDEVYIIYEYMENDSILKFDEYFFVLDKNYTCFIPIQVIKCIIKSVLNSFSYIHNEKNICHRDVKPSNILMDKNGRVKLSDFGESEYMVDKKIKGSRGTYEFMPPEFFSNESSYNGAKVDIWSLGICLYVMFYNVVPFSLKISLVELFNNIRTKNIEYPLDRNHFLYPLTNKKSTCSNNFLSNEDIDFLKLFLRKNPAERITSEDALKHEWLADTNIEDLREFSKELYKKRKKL

[8] = biological target: Calcium-dependent protein kinase 4 (Plasmodium falciparum (isolate 3D7)) (UniProt Q8IBS5); assay: PfCDPK4 kinase inhibitors, biochemical, TCAMS library (AID 1159588; cut-off not given, nearly all actives have IC50 up to about 0.91 µM); conditions: recombinant PfCDPK4, Kinase-Glo ATP depletion luminescence
Chain of Calcium-dependent protein kinase 4 (Plasmodium falciparum (isolate 3D7)) (Q8IBS5 whole entry, looked up): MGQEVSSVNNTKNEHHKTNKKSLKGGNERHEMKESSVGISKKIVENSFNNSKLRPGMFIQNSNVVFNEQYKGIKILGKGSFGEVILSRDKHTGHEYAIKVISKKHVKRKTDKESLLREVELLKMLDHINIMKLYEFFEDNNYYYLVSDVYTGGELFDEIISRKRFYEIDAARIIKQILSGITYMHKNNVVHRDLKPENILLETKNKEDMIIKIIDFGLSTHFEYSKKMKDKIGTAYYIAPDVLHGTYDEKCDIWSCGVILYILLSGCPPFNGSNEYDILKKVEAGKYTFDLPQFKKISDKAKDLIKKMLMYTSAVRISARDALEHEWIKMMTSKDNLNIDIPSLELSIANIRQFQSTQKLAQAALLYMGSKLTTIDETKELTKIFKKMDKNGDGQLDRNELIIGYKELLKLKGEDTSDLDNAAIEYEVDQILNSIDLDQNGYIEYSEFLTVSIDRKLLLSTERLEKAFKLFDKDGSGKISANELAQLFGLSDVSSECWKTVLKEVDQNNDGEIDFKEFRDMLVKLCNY

CCc1c(CCNCCCCCCNCCc2ccc(Br)cc2)ccc(O)c1O
inactive: growth inhibition [1] 1% | inhibition [2] 11% | inhibition [3] -1% | outcome [5] | outcome [6] | outcome [7] | outcome [8]
active: growth inhibition [4] 95%

Cc1ccc(-c2ccc3c(c2)C=C(C(=O)NCC2CCN(CC4CCN(C(=O)/C=C/c5ccc(Cl)c(Cl)c5)CC4)CC2)CCC3)cc1
active: growth inhibition [1] 70% | inhibition [2] 96% | growth inhibition [4] 99%
inactive: inhibition [3] -7% | outcome [5] | outcome [6] | outcome [7] | outcome [8]

CN(C)CCOc1cc(NC(=O)Nc2ccc(Cl)cc2C(F)(F)F)ccc1I
active: growth inhibition [4] 96%
inactive: growth inhibition [1] 16% | inhibition [2] -2% | inhibition [3] 5% | outcome [5] | outcome [6] | outcome [7] | outcome [8]

CCCC1N=C(N)N=C(N)N1c1ccc(C)c(C)c1 (centres undefined)
active: growth inhibition [4] 95%
inactive: growth inhibition [1] -2% | inhibition [2] 7% | inhibition [3] -3% | outcome [5] | outcome [6] | outcome [7] | outcome [8]

Cc1[nH]c(C)c(-c2ccc(Br)cc2)c(=O)c1Cl
inactive: inhibition [2] 22% | inhibition [3] -2% | outcome [5] | outcome [6] | outcome [7] | outcome [8]
active: growth inhibition [1] 77% | growth inhibition [4] 94%

CCc1c(C)nc(-n2nc(C)cc2NC(=O)C2c3ccccc3Oc3ccccc32)[nH]c1=O
active: growth inhibition [1] 80% | growth inhibition [4] 89%
inactive: inhibition [2] 37% | inhibition [3] 1% | outcome [5] | outcome [6] | outcome [7] | outcome [8]

COCc1ccccc1C(=O)NCCOc1cc(C)cc(C)c1
inactive: inhibition [2] 26% | inhibition [3] 5% | outcome [5] | outcome [6] | outcome [7] | outcome [8]
active: growth inhibition [1] 95% | growth inhibition [4] 96%

Cc1ccc(C(C)C)c(Oc2cnc(NC(CO)c3ccccc3)nc2N)c1 (centres undefined)
active: growth inhibition [4] 95%
inactive: growth inhibition [1] 0% | inhibition [2] 27% | inhibition [3] 4% | outcome [5] | outcome [6] | outcome [7] | outcome [8]

N=C(N)c1cccc(-c2cc(-c3cccc(C(=N)N)c3)on2)c1
inactive: inhibition [2] 8% | inhibition [3] 3% | outcome [5] | outcome [6] | outcome [7] | outcome [8]
active: growth inhibition [1] 78% | growth inhibition [4] 96%

CC(C)c1cc(N)c2cc(NC(=O)COCC(=O)Nc3ccc4nc(C(C)C)cc(N)c4c3)ccc2n1
active: growth inhibition [1] 95% | growth inhibition [4] 95%
inactive: inhibition [2] -8% | inhibition [3] 0% | outcome [5] | outcome [6] | outcome [7] | outcome [8]

CCCCCCCN(CCCCCCC)CCCC(=O)Nc1ccnc2ccc(OC)cc12
inactive: inhibition [2] 43% | inhibition [3] -5% | outcome [5] | outcome [6] | outcome [7] | outcome [8]
active: growth inhibition [1] 98% | growth inhibition [4] 100%

Cc1ccc(C(=O)NC2CCN(CCNC(=O)Nc3cc(C)nc4ccccc34)CC2)cc1
active: growth inhibition [1] 76% | growth inhibition [4] 98%
inactive: inhibition [2] -12% | inhibition [3] -8% | outcome [5] | outcome [6] | outcome [7] | outcome [8]

NC(N)=NN=Cc1ccc2c(ccc3ccccc32)c1
inactive: inhibition [2] 9% | inhibition [3] 6% | outcome [5] | outcome [6] | outcome [7] | outcome [8]
active: growth inhibition [1] 68% | growth inhibition [4] 100%

Cc1ccc2c(=O)n(C)c(=O)n(C)c2n1
inactive: growth inhibition [1] -3% | inhibition [2] 15% | inhibition [3] 4% | outcome [5] | outcome [6] | outcome [7] | outcome [8]
active: growth inhibition [4] 98%

Cc1nc(/N=C(\N)NC(=O)NC2CCCCC2)nc2ccccc12
active: growth inhibition [1] 99% | growth inhibition [4] 95%
inactive: inhibition [2] 21% | inhibition [3] -2% | outcome [5] | outcome [6] | outcome [7] | outcome [8]

Cc1ccc(NC(=O)c2cc(Br)cc(N3CCC(N(C)C)CC3)c2)cc1F
inactive: inhibition [2] 23% | inhibition [3] -3% | outcome [5] | outcome [6] | outcome [7] | outcome [8]
active: growth inhibition [1] 80% | growth inhibition [4] 100%

NCC1CCCN1Cc1cccc(-c2ccc(-c3nc4ccccc4[nH]3)s2)c1 (centres undefined)
active: growth inhibition [1] 66% | growth inhibition [4] 99%
inactive: inhibition [2] 16% | inhibition [3] 3% | outcome [5] | outcome [6] | outcome [7] | outcome [8]

CCc1cn(C)c2c(N3CCCC3=O)cc(C(=O)N[C@@H](Cc3ccccc3)[C@H](O)CNCc3cccc(OC)c3)cc12
active: growth inhibition [1] 97% | growth inhibition [4] 96%
inactive: inhibition [2] 7% | inhibition [3] 0% | outcome [5] | outcome [6] | outcome [7] | outcome [8]

Cc1cc(N2CCCCC2)nc2ccc(NC(=O)c3cc(=O)c4ccccc4o3)cc12
active: growth inhibition [4] 98%
inactive: growth inhibition [1] 19% | inhibition [2] 15% | inhibition [3] -7% | outcome [5] | outcome [6] | outcome [7] | outcome [8]

Cc1ccc(N2CCN(CCCCNC(=O)c3ccc(NC(=O)c4ccc(Cl)cc4)cc3)CC2)c(C)c1
inactive: growth inhibition [1] 20% | inhibition [2] 30% | inhibition [3] 7% | outcome [5] | outcome [6] | outcome [7] | outcome [8]
active: growth inhibition [4] 95%

Cc1cc(NC(=O)Nc2ccc3ncccc3c2)c2ccccc2n1
active: growth inhibition [4] 93%
inactive: growth inhibition [1] 27% | inhibition [2] 6% | inhibition [3] -3% | outcome [5] | outcome [6] | outcome [7] | outcome [8]

CCC(NC[C@@H](O)[C@H](Cc1ccccc1)NC(=O)c1cc(C2CCCC2)cc(N2CCCC2=O)c1)c1cccc(Cl)c1 (some centres undefined)
active: growth inhibition [1] 97% | growth inhibition [4] 100%
inactive: inhibition [2] 7% | inhibition [3] -8% | outcome [5] | outcome [6] | outcome [7] | outcome [8]

N#Cc1cccc(C(O)CN(Cc2ccccc2)Cc2ccccc2)c1 (centres undefined)
active: growth inhibition [1] 100% | growth inhibition [4] 101%
inactive: inhibition [2] 12% | inhibition [3] 1% | outcome [5] | outcome [6] | outcome [7] | outcome [8]

CC(C)CC(=O)NC1CCN(Cc2c(-c3cccs3)nc3ccccc3c2C(=O)N[C@@H](C)C2CCCCC2)CC1
inactive: inhibition [2] -3% | inhibition [3] -9% | outcome [5] | outcome [6] | outcome [7] | outcome [8]
active: growth inhibition [1] 97% | growth inhibition [4] 96%

Nc1nc(N)c2c(ccc3c2ccn3CCCCO)n1
active: inhibition [2] 61% | growth inhibition [4] 93%
inactive: growth inhibition [1] 49% | inhibition [3] -2% | outcome [5] | outcome [6] | outcome [7] | outcome [8]

CSc1nc2nc(C)c(Cc3cccc(C(F)(F)F)c3)c(C)n2n1
active: growth inhibition [1] 95% | growth inhibition [4] 98%
inactive: inhibition [2] 4% | inhibition [3] 2% | outcome [5] | outcome [6] | outcome [7] | outcome [8]

Nc1cccc(CNCc2cccc(-c3ccc(-c4nc5ccccc5[nH]4)s3)c2)c1
active: growth inhibition [1] 90% | growth inhibition [4] 101%
inactive: inhibition [2] 8% | inhibition [3] -1% | outcome [5] | outcome [6] | outcome [7] | outcome [8]

Cc1cc(CNCCCCCCCNCc2ccc(Cl)cc2)ccc1O
active: growth inhibition [4] 97%
inactive: growth inhibition [1] 0% | inhibition [2] 13% | inhibition [3] -4% | outcome [5] | outcome [6] | outcome [7] | outcome [8]

COc1ccc(CNc2ncnc3c2[nH]c2ccc(F)cc23)cc1
inactive: inhibition [2] 38% | inhibition [3] -3% | outcome [5] | outcome [6] | outcome [7] | outcome [8]
active: growth inhibition [1] 71% | growth inhibition [4] 93%

NC(=O)c1ccsc1NC(=O)CNC(c1ccccc1)c1ccccc1
active: growth inhibition [4] 88%
inactive: growth inhibition [1] 37% | inhibition [2] 8% | inhibition [3] 3% | outcome [5] | outcome [6] | outcome [7] | outcome [8]

CN(CCN)Cc1ccc(-c2ccc(-c3nc4ccc(F)cc4[nH]3)s2)cc1
inactive: inhibition [2] 31% | inhibition [3] -1% | outcome [5] | outcome [6] | outcome [7] | outcome [8]
active: growth inhibition [1] 81% | growth inhibition [4] 96%

Cc1cccc2[nH]c(-c3cccc(-c4ccc(NC(=O)CN5CCOCC5)cc4)c3)nc12
inactive: growth inhibition [1] 12% | inhibition [3] 4% | outcome [5] | outcome [6] | outcome [7] | outcome [8]
active: inhibition [2] 59% | growth inhibition [4] 94%

CC(C)C[C@H](NC(=O)c1ccc(OCCN2CCOCC2)cc1)C(=O)N[C@H](/C=N/NC(=O)c1ccccc1)CCc1ccccc1
active: growth inhibition [1] 90% | growth inhibition [4] 98%
inactive: inhibition [2] 17% | inhibition [3] -3% | outcome [5] | outcome [6] | outcome [7] | outcome [8]

Cc1cccc(-c2nn(-c3ccccc3)cc2C(=O)Nc2nnc(C)o2)c1
active: growth inhibition [1] 63% | growth inhibition [4] 84%
inactive: inhibition [2] 38% | inhibition [3] 4% | outcome [5] | outcome [6] | outcome [7] | outcome [8]

CCc1c(C)nc(-n2nc(C)cc2NC(=O)c2ccc(OC)cc2OC)[nH]c1=O
inactive: inhibition [2] 42% | inhibition [3] 1% | outcome [5] | outcome [6] | outcome [7] | outcome [8]
active: growth inhibition [1] 57% | growth inhibition [4] 96%

Oc1ccc2[nH]c(-c3cccs3)nc2c1CN1CCC(O)(c2ccccc2)CC1
active: growth inhibition [1] 69% | growth inhibition [4] 93%
inactive: inhibition [2] 10% | inhibition [3] -1% | outcome [5] | outcome [6] | outcome [7] | outcome [8]

O=C(Nc1ccc(C(F)(F)F)cc1)c1cccc(S(=O)(=O)NCC2CCCN(CC3CCCCC3)C2)c1 (centres undefined)
inactive: growth inhibition [1] 4% | inhibition [2] 27% | inhibition [3] 0% | outcome [5] | outcome [6] | outcome [7] | outcome [8]
active: growth inhibition [4] 97%

Nc1nccc2ccc(-c3ccsc3)cc12
active: growth inhibition [1] 89% | growth inhibition [4] 100%
inactive: inhibition [2] 38% | inhibition [3] 4% | outcome [5] | outcome [6] | outcome [7] | outcome [8]
